In the library only some 2.1% were active in any assay of this set; here they are far more common.
SMARCA2 act: SMARCA2 (BRM) function activators, primary screen, cell-based, luminescence, high throughput | MG213 cells, MMTV-luciferase reporter, dexamethasone, overnight | activation, % at 9.1 µM | 370,000 compounds, 1% hits | AID 652017, 2013; in the data active = activation above about 7.8%;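 also: 0% = vehicle wells and 100% = reference activator wells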
ABCB6 inh MLPCN: ABCB6 transporter inhibitors, primary screen, K562-ABCB6 cells, flow cytometry, MLPCN library; 360,000 compounds, 0.19% hits; K562-ABCB6 porphyrin accumulation, 1 h; stronger effect = lower value; AID 602162, 2011; ATP-binding cassette sub-family B member 6 (Homo sapiens), Q9NP58; fluorescence ratio to DMSO, % at 10 µM;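 active = fluorescence ratio to DMSO below 75%, the collection mean minus 3 SD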;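 also: signal is porphyrin accumulated inside mitochondria; 100% equals median channel fluorescence of DMSO control wells; lower ratio means ABCB6 inhibition with less porphyrin fluorescence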
Target sequence (Q9NP58 whole entry, looked up): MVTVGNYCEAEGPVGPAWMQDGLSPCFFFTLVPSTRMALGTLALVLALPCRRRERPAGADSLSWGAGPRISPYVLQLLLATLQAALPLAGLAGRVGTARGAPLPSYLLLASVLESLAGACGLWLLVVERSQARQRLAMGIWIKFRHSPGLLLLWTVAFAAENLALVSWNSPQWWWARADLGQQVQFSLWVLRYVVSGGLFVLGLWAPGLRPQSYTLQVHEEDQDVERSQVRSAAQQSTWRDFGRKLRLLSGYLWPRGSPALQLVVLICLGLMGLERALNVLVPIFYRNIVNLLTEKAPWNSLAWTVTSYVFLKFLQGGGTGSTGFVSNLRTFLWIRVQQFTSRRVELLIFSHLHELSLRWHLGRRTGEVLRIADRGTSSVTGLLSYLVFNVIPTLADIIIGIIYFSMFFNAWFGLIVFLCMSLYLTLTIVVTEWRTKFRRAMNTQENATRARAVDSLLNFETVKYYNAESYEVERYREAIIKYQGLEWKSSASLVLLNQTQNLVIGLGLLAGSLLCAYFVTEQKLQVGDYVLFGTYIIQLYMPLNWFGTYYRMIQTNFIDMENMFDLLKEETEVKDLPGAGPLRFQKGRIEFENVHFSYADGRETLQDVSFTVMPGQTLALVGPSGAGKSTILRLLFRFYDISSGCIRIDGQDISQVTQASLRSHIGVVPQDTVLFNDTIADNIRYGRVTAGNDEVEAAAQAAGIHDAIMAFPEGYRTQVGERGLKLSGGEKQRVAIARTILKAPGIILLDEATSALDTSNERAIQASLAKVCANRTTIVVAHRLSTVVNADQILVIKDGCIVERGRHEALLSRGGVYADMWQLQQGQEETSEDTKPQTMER
MsrA inhibitor: bovine MsrA enzyme inhibitors, primary screen, biochemical, absorbance, HTS | purified bovine MsrA, absorbance read-out | inhibition, % at 15.5 µM | 360,000 compounds, 0.75% hits | Methionine sulfoxide reductase A (Bos taurus); in the data active = inhibition above about 4.5%;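 also: 0% = vehicle wells with enzyme and 100% = reference inhibitor wells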
bovine MsrA act: bovine MsrA enzyme activators, primary screen, biochemical, absorbance, HTS. purified bovine MsrA, absorbance read-out. activation, % at 10.6 µM. 360,000 compounds, 0.3% hits. Methionine sulfoxide reductase A (Bos taurus); in the data active = activation above about 7.5%;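 also: 0% = vehicle and 100% = reference activator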
SMARCA2 conf: SMARCA2 (BRM) function activators, confirmation, cell-based, luminescence, triplicate; shares compounds with SMARCA2 act; MG213 cells, MMTV-luciferase with dexamethasone, overnight; MG213 cells expressing E1A, Rb sequestered; DMSO wells 0%, reference activator 100%; activation, % at 9.1 µM; 3,500 compounds, 30% hits;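 active = activation above its plate's cutoff, the mean activation of tested wells plus 3 SD, cut at about 7.9% in these data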
VP16 Luc act: GAL4-VP16 luciferase reporter activation, counter-screen for SMARCA2 (BRM) activator project, cell-based, pG5luc, luminescence, high throughput | activation, % at 9.1 µM | HEK293 GAL4-VP16 pG5luc reporter; scaled: DMSO wells 0%, SAHA wells 100% | shares compounds with SMARCA2 act | 3,500 compounds, 41% hits | AID 686939, 2013;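 active = activation above the solvent-only control well mean plus 3 SD, averaged across control plates, cut at about 5.2% in these data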
* marks the source's active call; other numbers are inactive results; x = no result shown.

SMILES	SMARCA2 act	ABCB6 inh MLPCN	MsrA inhibitor	bovine MsrA act	SMARCA2 conf	VP16 Luc act
O=C(COc1ccccc1)N/N=C/c1ccc([N+](=O)[O-])o1	-2.5	107.0	4.2	-1.1	x	x
Cc1ccccc1Cn1cc(NS(=O)(=O)c2cn(C)nc2C)cn1	8.8*	100.0	-0.5	-5.3	-1.9	2.0
Cc1ccc(CNC(=O)Nc2ccccc2)cc1	8.7*	89.0	-1.0	-0.7	5.2	11.3*
CCOc1ccc(-n2c(SCC(=O)Nc3ccc(S(=O)(=O)Nc4cc(C)nc(C)n4)cc3)nnc2-c2ccc(C)cc2)cc1	-1.9	x	x	x	x	x
COc1ccccc1N1CCN(S(=O)(=O)c2ccc3nc(-c4ccccc4)[nH]c3c2)CC1	-4.0	101.0	1.9	1.5	x	x
N#CCC[C@@H]1CC[C@]2(CCCN(Cc3ccc(Br)cc3)C2)O1	6.0	x	x	x	x	x
O=C(Nc1ccc(Cl)cc1)Nc1ccc2c(c1)OCO2	9.0*	103.0	-0.2	-3.8	2.6	11.2*
Cc1cccc(NC(=O)c2ccc(NCC3CCCO3)c([N+](=O)[O-])c2)c1 (stereo not drawn)	8.1*	99.0	0.0	0.7	1.1	3.1
CCOC(=O)C(Cc1ccccc1)NC(=O)CCc1nnc2ccc(N3CCCCC3)nn12 (stereo not drawn)	-3.8	105.0	0.6	-0.9	x	x
COc1ccc(NC(=O)c2ccc(-c3ccc(C(C)=O)cc3)o2)cn1	12.2*	96.0	3.1	-5.2	0.2	3.5
CCOc1ccc2nc(NC(=O)CSc3cn[nH]n3)sc2c1	12.0*	91.0	-0.9	-1.4	8.2*	12.9*
O=C(NCCc1ccc(Cl)cc1)c1ccc2nccnc2c1	9.4*	91.0	0.6	0.0	9.6*	9.9*
O=C(/C=C/c1ccccc1)Nc1cccc(C(=O)NC2CC2)c1	12.5*	99.0	0.6	-3.0	0.8	6.7*
CCOC(=O)[C@]12CCCCC/C=C\1N(CCc1ccc(Cl)cc1)C(=O)[C@H]2CC(=O)N1CCN(C(=O)c2ccco2)CC1	-1.4	x	x	x	x	x
O=C(N/N=C/C1CC2CCC1C2)c1ccc2c(c1)OCO2 (stereo not drawn)	8.2*	96.0	1.1	-2.1	-0.9	-0.5
COC(=O)C1(C(=O)OC)C[C@H](/C=C/c2ccccc2)N(Cc2ccccc2OC)[C@@H]1c1ccccc1	3.9	x	-0.5	x	x	x
CCN1CCN(Cc2ccc(NC(=O)c3cc(NC(=O)c4cncc(-c5cccs5)c4)cc(OC)c3)cc2C(F)(F)F)CC1	11.2*	109.0	0.1	0.0	5.2	1.5
CCC(C)Nc1nc(-c2cccc(OC)c2O)nc2ccccc12 (stereo not drawn)	-5.8	114.0	3.1	-0.4	x	x
O=c1c2cc(C(F)(F)F)ccc2sn1-c1ccccc1	-1.9	97.0	-0.7	7.0	x	x
Cc1nc2c(C)cccn2c(=O)c1NC(=O)COc1ccccc1	0.2	95.0	2.6	-2.1	x	x
O=C(Nc1ccc(Cl)cc1)N1CCN(c2ccc3nnc(-c4ccc(F)cc4)n3n2)CC1	-0.5	101.0	0.0	-5.3	x	x
COc1cccc(/C=N/NC(=O)c2ccc3nc[nH]c3c2)c1O	-5.6	96.0	1.6	-1.9	x	x
O=C(Nc1ccccc1Cl)c1cc2ccccc2o/c1=N\O	10.9*	100.0	0.6	-0.7	15.4*	16.2*
CCCOc1ccc(-c2cc3onc(-c4ccccc4)c3c(=O)n2C)cc1	5.8	100.0	0.4	-1.7	x	x
Cc1ccc(/C=N/Nc2cc(C)nc(NCc3ccccc3)n2)cc1	2.4	95.0	1.1	2.7	x	x
SMILES	SMARCA2 act	ABCB6 inh MLPCN	MsrA inhibitor	bovine MsrA act	SMARCA2 conf	VP16 Luc act
Cc1ccc(NNC(=O)c2c(C)noc2C)cc1Cl	11.9*	106.0	-0.8	-3.2	-1.0	1.4
COc1cccc(C(=O)NNC(=O)Cc2ccc(Cl)cc2)c1	1.4	102.0	2.0	2.5	x	x
COC(=O)c1c(NC(=O)Cc2ccccc2)sc2c1CC(C)(C)NC2(C)C	11.7*	103.0	0.0	0.1	-0.8	1.4
CC1(C(=O)NS(=O)(=O)c2ccccc2C(F)(F)F)CCN1C(=O)CCc1cccs1 (stereo not drawn)	8.7*	96.0	-0.7	0.9	-3.3	1.5
CCC(=O)NC(c1ccccc1)c1nc2ccccc2[nH]1 (stereo not drawn)	8.5*	96.0	0.2	-2.8	2.9	2.4
Cc1cccc(NC(=O)CCNC(=O)c2ccccc2Cl)n1	-1.2	103.0	-0.8	-1.3	x	x
CNC(=O)c1ccsc1NC(=O)c1sc2ccccc2c1Cl	11.1*	97.0	1.6	-2.5	12.3*	7.5*
CC(=O)c1c(C)nc(-c2ccc(Cl)cc2)nc1N	10.4*	98.0	0.4	1.1	2.9	10.7*
CC(C)NC1CCC(Nc2ccnc3cc(Cl)ccc23)CC1 (stereo not drawn)	2.8	91.0	1.9	-4.1	x	x
O=C(NCc1cccc(C(F)(F)F)c1)c1[nH]c(C(F)(F)F)nc1-c1ccccc1	x	94.0	x	-10.5	x	x
Cc1ccc2nc(-c3ccc(NC(=O)CSc4nnc(-c5cccc(Cl)c5)n4Cc4ccco4)cc3)sc2c1	-4.0	x	x	x	x	x
COc1ccc(C)cc1NC(=O)CSc1nnc(-c2n[nH]c3c2CCC3)n1N	-8.3	x	x	x	x	x
O=C(CSc1ccccn1)Nc1ccc2c(c1)OCCO2	8.4*	102.0	0.9	-1.6	8.4*	11.8*
COc1ccc(CCNC(=O)c2coc(=O)c(Br)c2)cc1	28.5*	x	4.4	x	12.0*	11.2*
O=C(Nc1ccc(OC(F)(F)F)cc1)Nc1c(-c2ccc(C(F)(F)F)cc2)nc2ncccn12	0.7	x	x	x	x	x
O=C(/C=C/c1ccco1)Nc1nnc(-c2ccco2)s1	3.2	100.0	0.9	-9.8	x	x
Cc1ccc(OCc2nnc(SCC(=O)c3ccc(-c4ccccc4)cc3)n2Cc2ccco2)cc1	-4.8	x	x	x	x	x
N#Cc1ccc2c(=O)n(-c3ccccc3)sc2c1	4.5	97.0	-0.7	5.0	x	x
CC(C)Oc1ccc(CNC(=S)N/N=C/c2ccc([N+](=O)[O-])cc2)cc1	10.2*	97.0	1.2	0.2	-0.7	4.1
CS/C(=N\N(C)C(N)=O)c1ccccc1	8.4*	102.0	-0.1	-2.8	0.8	-0.3
COc1ccc(-c2cc(=O)n(CCC#N)[nH]2)cc1	12.7*	104.0	0.3	1.5	0.4	2.3
CCOC(=O)c1ccc(CNCc2ccc(C)cc2)cc1	9.1*	94.0	-0.6	-0.1	-1.9	0.3
CC(C)C[C@H]1COc2cccc(F)c2S(=O)(=O)N1Cc1cn(Cc2ccc(Cl)cc2)nn1	-2.9	x	x	x	x	x

High-throughput results deposited in PubChem by several laboratories.
